Assay outcomes (PubChem BioAssay)
Sampled rows, rich in hits. Any-hit rate of the full collection: about 2.4%.
D2 ag-1: HTS Assay for Allosteric Agonists of the Human D2 Dopamine Receptor: Primary Screen for Agonists; AID 485358, 2010; HEK293 T-REx D2 cells, calcium flux agonist mode; activation, % at 2 µM; 340,000 tested, 0.53% active; D(2) dopamine receptor (Homo sapiens), P14416;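 active means activation over 3 SD above normal in the single-dose calcium agonist read, cut at about 30% in these data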; further: 0% is about no effect
Target sequence (P14416 whole entry, looked up): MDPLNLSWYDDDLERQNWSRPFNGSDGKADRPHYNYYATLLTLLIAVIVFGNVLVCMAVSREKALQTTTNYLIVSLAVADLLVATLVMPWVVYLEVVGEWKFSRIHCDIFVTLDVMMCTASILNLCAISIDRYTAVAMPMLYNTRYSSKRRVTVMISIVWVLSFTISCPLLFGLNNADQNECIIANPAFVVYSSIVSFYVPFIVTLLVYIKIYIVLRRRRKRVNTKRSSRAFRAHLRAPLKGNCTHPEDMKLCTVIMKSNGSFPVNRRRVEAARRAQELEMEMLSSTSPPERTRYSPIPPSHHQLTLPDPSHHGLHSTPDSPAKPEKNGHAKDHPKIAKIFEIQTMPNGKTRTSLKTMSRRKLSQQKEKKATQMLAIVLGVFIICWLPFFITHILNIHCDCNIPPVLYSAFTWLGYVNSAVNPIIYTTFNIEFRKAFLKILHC
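Tetracycline-induced HEK293 Trex cells with D2 receptor force-coupled to calcium signaling, plated overnight at 30 C and loaded with no-wash calcium dye. Calcium flux read kinetically for 180 s after compound addition; responses flag agonists.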
D2 PAM-1: Beta-Arrestin HTS for Positive Allosteric Modulators of the Human D2 Dopamine Receptor: Potentiators; D(2) dopamine receptor (Homo sapiens), P14416; DiscoveRx D2 beta-arrestin cells, luminescence, 90 min; 100% = 57 uM dopamine signal; potentiation, % (no concentration beside the values); 360,000 tested, 0.23% active; AID 624464, 2012; in the data active means potentiation above about 50%
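PathHunter D2 cells, attached overnight at 37 deg C, received compound in DMSO plus dopamine at EC20 (50 nM final) for 90 min at 37 deg C. Beta-arrestin recruitment was read as luminescence after 1 h with detection reagent at ambient temperature.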
D2 PAM-2: HTS Assay for Positive Allosteric Modulators of the Human D2 Dopamine Receptor: Primary Screen for Potentiators. D(2) dopamine receptor (Homo sapiens), P14416. HEK293 T-REx D2, calcium flux, EC20 dopamine potentiation. potentiation, % at 10 µM. 340,000 tested, 0.34% active. AID 485347, 2010;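 active means potentiation over 3 SD above the plate norm, cut at about 30% in these data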; further: 0% is about no effect
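Primary screen. Calcium kinetics in induced HEK293 T-REx D2 cells: compound pre-addition 180 s, EC20 dopamine, 180 s more.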
D2 antagonist: HTS Assay for Allosteric Antagonists of the Human D2 Dopamine Receptor: Primary Screen for Antagonists; D(2) dopamine receptor (Homo sapiens), P14416; HEK293 TREx D2 cells, calcium flux, dopamine EC80; inhibition, % at 10 µM; 340,000 tested, 2% active; AID 485344, 2010; in the data active means inhibition above about 30%; inactive means below that, where a call was filed; further: 0% is about no effect
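Dopamine at EC80 is the agonist stimulus; test compounds precede it by 180 s. Calcium flux read kinetically in a force-coupled, inducible HEK293 T-REx D2 cell line.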
D2 ag-2: Beta-Arrestin HTS for Positive Allosteric Modulators of the Human D2 Dopamine Receptor: Agonists. D(2) dopamine receptor (Homo sapiens), P14416. DiscoveRx PathHunter D2 beta-arrestin, luminescence, 90 min; 100% = 57 uM dopamine signal. activation, % (test concentration not listed). 360,000 tested, 0.084% active. AID 624465, 2012; in the data active means activation above about 40%
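DiscoveRx PathHunter D2 beta-arrestin cells (2,100/well) attached overnight, then compound-stimulated 90 min at 37 C in HBSS/10 mM HEPES/0.1% Tween-20 buffer; beta-galactosidase complementation read by luminescence after 1 h at ambient temperature. Dopamine 57 uM final (EC100) as control.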
An asterisk follows results filed as active; ? = inconclusive; / = not tested or not shown.

SMILES | D2 ag-1 | D2 PAM-1 | D2 PAM-2 | D2 antagonist | D2 ag-2
CCOC(=O)c1cc2sccc2n1CC(=O)N1CCc2ccccc21 | 0 | -6 | 34* | 0 | -1
Cn1c(CCC(=O)O)nc2cc(S(=O)(=O)N3CCCC3)ccc21 | / | -4 | / | / | -2
COc1ccc(C)cc1S(=O)(=O)N1CCCCC1 | 1 | -15 | 4 | 6 | -1
CCOC(=O)c1cccnc1SCC(=O)NC(C)CC (centres undefined) | 1 | 0 | -8 | -6 | -3
COc1ccc(-c2noc(CN(C)S(=O)(=O)c3c(C)cc(C)cc3C)n2)cc1OC | 3 | / | 4 | / | /
CN(C)CCN1C(=O)C(=O)/C(=C(/O)c2ccc(OCc3ccccc3)cc2)C1c1ccncc1 (centres undefined) | 1 | -1 | 3 | 42* | 0
O=C(O)c1ccc2c(c1)NC(=O)C(N1CCCC1)S2 (centres undefined) | 1 | -9 | -11 | 10 | -2
Cc1ccccc1C(=O)O/N=C/c1c(N2CCOCC2)n(C)c2ccccc12 | 1 | 180* | -6 | -6 | ?
CN1CCN(c2ccc(NC(=O)c3ccc(Br)o3)cc2)CC1 | 1 | 0 | -4 | 9 | -1
CCC1CCCN1Cn1cnc2c([nH]c3ccccc32)c1=O (centres undefined) | -1 | -12 | 1 | -8 | -2
O=C(Nc1ccc(F)cc1)C1(S(=O)(=O)c2ccc(Cl)cc2)CC1 | -1 | 1 | -5 | 37* | 0
CN(C)c1ccc(/C=C/C(=O)c2c(O)c3ccccc3oc2=O)cc1 | 39* | 2 | 4 | -2 | 4
CCCCOC(=O)/C=C/c1ccc(OC(=O)OC)c(OC(=O)OC)c1 | 0 | -9 | -4 | 74* | 3
O=C1c2ccc([N+](=O)[O-])cc2S(=O)(=O)N1Cc1ccccc1 | -1 | 72* | 20 | 16 | ?
O=C(O)c1ccccc1NC(=O)c1cc2ccccc2oc1=O | 2 | 51* | 0 | 14 | -1
O=C(NCCCNCCCNC(=O)c1ccccn1)c1ccccn1 | 0 | -25 | 4 | 74* | -1
CCN1CCN(C(=O)c2oc(=O)c3ccccc3c2-c2ccc(C)cc2)CC1 | -1 | -11 | -24 | 59* | -4
O=C(c1cccc2ccccc12)N1CCN(c2ccc([N+](=O)[O-])c(N3CCOCC3)c2)CC1 | -1 | -4 | 12 | -6 | -7
Cn1nnc(NC(=S)NC(=O)c2cc(Cl)ccc2Cl)n1 | -2 | -44 | -5 | 31* | -11
Cc1cc(C)c(NC(=O)CCCn2c(=O)oc3ccccc32)c(C)c1 | 0 | -1 | 4 | 33* | -3
Oc1ccc(-c2ccccc2)cc1CN1CCCCCC1 | -1 | -24 | -21 | 69* | -2
COc1ccccc1C1SCCN1S(=O)(=O)c1cccc(C(F)(F)F)c1 (centres undefined) | 1 | -8 | -2 | 47* | -1
C=CCn1c(N)c(-c2nc3ccccc3n2C)sc1=S | 1 | -9 | 31* | -14 | -1
O=C(Nc1ccccc1F)C1CCN(S(=O)(=O)c2cccc3nonc23)CC1 | -2 | -6 | 14 | 0 | -4
CC(=O)N1CCc2cc(C(=O)CN3CCN(c4ccccc4F)CC3)ccc21 | 0 | -9 | 11 | -5 | -4
